Compounds without any hit were thinned out: in the full panel of roughly 79,000, 15% have a hit. Unmarked numbers belong to inactive results. Activity calls are given as the source filed them. Cut-off read from the data, not from the text of the source: active = growth inhibition above about 70%; inactive = the rest. Where a SMILES comes first, the peptide text is derived from it. The star is where a group is joined. Cbz = O=C(OCc1ccccc1)*; Boc = CC(C)(C)OC(=O)*; OSu = O=C1CCC(=O)N1O*; Bn = c1ccc(C*)cc1
Columns and labels:
[1] = NCI Yeast Anticancer Drug Screen. Data for the rad50 strain (AID 155);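 note: 0% = growth of vehicle-only cultures of the same strain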; conditions: S. cerevisiae rad50 strain growth inhibition, stronger effect = higher value
How it was run: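 Compounds were tested on a yeast strain with an engineered DNA damage repair alteration; the reported value is growth inhibition normalised to vehicle treatment.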

[2] = NCI Yeast Anticancer Drug Screen. Data for the mec2-1 strain (AID 157); conditions: S. cerevisiae mec2-1 strain, stronger effect = higher value
How it was run: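 Strain: mec2-1 (DNA repair/cell cycle alteration). Compound exposure, then growth measured; inhibition expressed relative to vehicle.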

[3] = NCI Yeast Anticancer Drug Screen. Data for the sgs1 mgt1 strain (AID 161);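 note: 0% = growth of cultures given vehicle only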; conditions: S. cerevisiae sgs1 mgt1 strain, stronger effect = higher value
How it was run: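 Genetically altered yeast, compound exposure, growth inhibition relative to vehicle.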

[4] = NCI Yeast Anticancer Drug Screen. Data for the cln2 rad14 strain (AID 165);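 note: 0% = growth equal to vehicle treated cultures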; conditions: S. cerevisiae cln2 rad14 strain, stronger effect = higher value
How it was run: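 Compounds are applied to the cln2 rad14 yeast strain, and growth is then compared with that of vehicle-treated cultures to give inhibition.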

[5] = NCI Yeast Anticancer Drug Screen. Data for the bub3 strain (AID 167); conditions: S. cerevisiae bub3 mutant strain, stronger effect = higher value
How it was run: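 Growth of a checkpoint-deficient yeast mutant is measured after compound exposure. Values represent inhibition relative to vehicle.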

[6] = NCI Yeast Anticancer Drug Screen. Data for the mlh1 rad18 strain (AID 175); conditions: S. cerevisiae mlh1 rad18 strain growth inhibition, stronger effect = higher value
How it was run: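 Read-out is yeast growth inhibition, calculated against vehicle-only controls. The compound was applied to a strain engineered with DNA damage repair alterations.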

[7] = at 5.0 µM (retest, dose inferred, filed as 0.5)
[8] = at 50.0 µM (retest, dose inferred, filed as 5.0)

| Compound | growth inhibition [1, 7] [%] | growth inhibition [1, 8] | growth inhibition ([1]; at 50.0 µM) | growth inhibition [2, 7] [%] | growth inhibition [2, 8] | growth inhibition ([2]; at 50.0 µM) | growth inhibition [3, 7] [%] | growth inhibition [3, 8] | growth inhibition ([3]; at 50.0 µM) | growth inhibition [4, 7] [%] | growth inhibition [4, 8] | growth inhibition ([4]; at 50.0 µM) | growth inhibition [5, 7] [%] | growth inhibition [5, 8] | growth inhibition ([5]; at 50.0 µM) | growth inhibition [6, 7] [%] | growth inhibition [6, 8] | growth inhibition ([6]; at 50.0 µM) |
| --- | --- | --- | --- | --- | --- | --- | --- | --- | --- | --- | --- | --- | --- | --- | --- | --- | --- | --- |
| COC(=O)c1ccc([N+](=O)[O-])o1 | 7 | 42% | 70.7% (active) | 7 | 38% | 46.4% | 4 | 26% | 76.8% (active) | -5 | 5% | 23.2% | 0 | 71% (active) | 62.1% | 13 | 56% | 72.3% (active) |
| CC(=O)N1C(c2[nH]c3ccccc3c2Cc2ccccc2)CCN1c1ccccc1 (stereo not given) | -27 | 94% (active) | 84.9% (active) | -14 | 98% (active) | 87% (active) | -20 | 94% (active) | 88.3% (active) | -12 | 96% (active) | 85.7% (active) | -18 | 96% (active) | 87.5% (active) | -27 | 95% (active) | 83.8% (active) |
| O=C1NC(=O)C(Cc2ccccc2)(Cc2ccccc2)S1 | 5 | 98% (active) | 99.2% (active) | 10 | 99% (active) | 99.4% (active) | -16 | 98% (active) | 99.3% (active) | 21 | 99% (active) | 99.2% (active) | 17 | 99% (active) | 99.5% (active) | 6 | 99% (active) | 99.2% (active) |
| O=C(N/C(=C\c1ccc([N+](=O)[O-])cc1)c1nc2ccccc2s1)c1ccccc1 | 3 | 73% (active) | 24.8% | 1 | 69% | 76.2% (active) | -1 | 72% (active) | 54.4% | -2 | 25% | 20% | 4 | 83% (active) | 80.3% (active) | 2 | 55% | 72.5% (active) |
| COc1cc(C)cc2c(-c3c(O)cc(O)c4c3C[C@H](C)N[C@H]4C)cc(-c3cc(-c4c(O)cc(O)c5c4C[C@H](C)N[C@H]5C)c4cc(C)cc(OC)c4c3O)c(O)c12 | -6 | 27% | -28.4% | -10 | -12% | -27.8% | -14 | -7% | 18.7% | 0 | 1% | 87% (active) | 0 | -23% | -48.5% | -18 | 27% | 2.7% |
| CC(=O)N(/C=C\c1sc2ccccc2[n+]1C)c1ccccc1 | 38 | 96% (active) | 90.5% (active) | 27 | 98% (active) | 87.5% (active) | 61 | 89% (active) | 84% (active) | 33 | 65% | 89.8% (active) | 27 | 98% (active) | 91.3% (active) | 54 | 97% (active) | 90.6% (active) |
| CCN(CC)CCO/N=C1\CC[C@H]2[C@@H]3CCc4cc(OC)ccc4[C@H]3CC[C@]12C | 31 | 99% (active) | 89.1% (active) | 27 | 98% (active) | 92.2% (active) | 58 | 98% (active) | 91.3% (active) | 67 | 98% (active) | 89% (active) | 66 | 98% (active) | 90.7% (active) | 34 | 99% (active) | 89.7% (active) |
| Cc1cc2c(cc1C)[n+]([O-])c(-c1c(Cl)cccc1Cl)c(N)[n+]2[O-] | 13 | 88% (active) | 82.5% (active) | 27 | 98% (active) | 45.2% | 40 | 100% (active) | 79.4% (active) | 18 | 77% (active) | 69% | 56 | 99% (active) | 93.5% (active) | 45 | 98% (active) | 93.7% (active) |
| CC(C)(C)OC(=O)NC(Cc1ccc(OCc2ccccc2)cc1)C(=O)NC(CCCCNC(=O)OCc1ccccc1)C(=O)ON1C(=O)CCC1=O (stereo not given) (Boc-Tyr(Bn)-Lys(Cbz)-OSu; configuration not given here) | 47 | 73% (active) | 64.2% | 31 | 66% | 48.5% | 40 | 64% | 38.9% | 31 | 50% | 55.5% | 37 | 70% (active) | 62.5% | 51 | 83% (active) | 57% |
| O=c1c2cc(Cl)ccc2[nH]c2cc(O)cc(O)c12 | -18 | 25% | 70.5% (active) | -43 | 3% | -12.4% | -9 | 11% | 21.5% | -15 | 16% | 11.9% | -13 | 39% | 15.1% | -20 | 45% | 15.9% |
